Results filed as inconclusive are left out. The source made the active and inactive calls. The calls were made as follows: active = hit-call score of the fitted dose curve at least 0.9, where 1 is the maximum; inconclusive = response in the unintended direction; inactive = score below 0.9.

In PubChem BioAssay (EPA / NIEHS) one finds AC50 and outcome data, which are given here for eight molecules.

Beta-2 adrenergic receptor (Homo sapiens), sequence (P07550 whole entry, looked up): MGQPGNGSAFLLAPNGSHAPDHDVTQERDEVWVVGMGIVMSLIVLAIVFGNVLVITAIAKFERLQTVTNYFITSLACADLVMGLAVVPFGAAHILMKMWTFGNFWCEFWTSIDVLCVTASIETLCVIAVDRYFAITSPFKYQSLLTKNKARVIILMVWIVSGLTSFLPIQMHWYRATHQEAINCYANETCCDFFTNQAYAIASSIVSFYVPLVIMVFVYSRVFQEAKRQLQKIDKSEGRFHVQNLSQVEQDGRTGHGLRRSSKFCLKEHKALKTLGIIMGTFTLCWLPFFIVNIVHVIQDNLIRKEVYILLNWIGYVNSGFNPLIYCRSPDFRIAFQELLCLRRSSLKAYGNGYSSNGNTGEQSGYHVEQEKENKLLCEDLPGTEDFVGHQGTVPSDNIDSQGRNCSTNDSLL
human Adrenergic, Alpha 2c Receptor (Adra2C), ADRA2C (gene 152), sequence (P18825 whole entry, looked up): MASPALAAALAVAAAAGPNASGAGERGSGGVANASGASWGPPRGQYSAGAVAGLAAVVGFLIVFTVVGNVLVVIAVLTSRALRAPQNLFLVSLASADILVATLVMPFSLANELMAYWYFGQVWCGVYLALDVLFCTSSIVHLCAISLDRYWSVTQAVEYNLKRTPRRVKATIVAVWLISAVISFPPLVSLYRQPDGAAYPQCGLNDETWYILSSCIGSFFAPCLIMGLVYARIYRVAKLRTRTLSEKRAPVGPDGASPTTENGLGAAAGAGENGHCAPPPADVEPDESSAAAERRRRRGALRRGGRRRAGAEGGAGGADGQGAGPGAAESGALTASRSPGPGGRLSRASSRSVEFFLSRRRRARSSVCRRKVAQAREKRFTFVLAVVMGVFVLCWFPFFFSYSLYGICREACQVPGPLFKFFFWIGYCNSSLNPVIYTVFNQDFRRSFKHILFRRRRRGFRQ

The target of one assay is human Adrenergic, Alpha 2c Receptor (Adra2C), ADRA2C (gene 152) (UniProt P18825). The assay can be described thus: NVS_GPCR_hAdra2C: NovaScreen (NVS) G Protein-Coupled Receptor Assay for human Adrenergic, Alpha 2c Receptor (Adra2C) (AID 2283259). The method in brief:
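Radioligand binding on Sf9-expressed receptor membranes, 1 h after chemical dosing, filter-based scintillation read-out. Loss of binding fitted positively versus DMSO; primary duplicate screen at 25 uM, actives retested in concentration series.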
Regarding `CC(C)(c1ccccc1)c1ccc(O)cc1`, the AC50 (in general, the concentration at which the activity in the assay is half-maximal) was 9.37 µM (active).
With `O=C(O)C(F)(F)C(F)(F)C(F)(F)C(F)(F)C(F)(F)C(F)(F)C(F)(F)C(F)(F)C(F)(F)F`, the AC50 was 10.9 µM (active).
The same measure, in the same setting: the result for `Oc1ccc(C(c2ccc(O)cc2)(C(F)(F)F)C(F)(F)F)cc1` reads 10.7 µM (active); that for `O=C(O)C(F)(F)C(F)(F)C(F)(F)C(F)(F)C(F)(F)C(F)(F)C(F)(F)C(F)(F)F`, 25 µM (active).
Turning to `CCCCCCCCCC[N+](C)(C)CCCCCCCCCC`, the AC50 was 3.53 µM (active).

In a further assay the target is Beta-2 adrenergic receptor (Homo sapiens) (UniProt P07550). In words: NVS_GPCR_hAdrb2: NovaScreen (NVS) G Protein-Coupled Receptor Assay for human Adrenergic, Beta 2 Receptor (Adrb2) (AID 2283261). Put shortly:
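Filter-based radioligand binding using receptor prepared from CHO cells, 1 h incubation, scintillation counting. Primary screen in duplicate at 25 uM, actives retested in concentration series; loss of binding relative to DMSO.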
Take `CN(C)c1nc(=O)n(C2CCCCC2)c(=O)n1C`: the call was inactive.
Turning to `Oc1ccc(C(c2ccc(O)cc2)(C(F)(F)F)C(F)(F)F)cc1`, the AC50 was 25 µM (active).
Turning to `CCCCCCCCCC[N+](C)(C)CCCCCCCCCC`, the AC50 was 17.5 µM (active).

In a further assay the target is human Adrenergic, Beta 3 Receptor (Adrb3), ADRB3 (gene 155) (UniProt P13945). The assay can be described thus: NVS_GPCR_hAdrb3: NovaScreen (NVS) G Protein-Coupled Receptor Assay for human Adrenergic, Beta 3 Receptor (Adrb3) (AID 2283262). Put shortly: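 Membranes from SK-N-MC cells pretreated with isoproterenol and 8-bromo-cAMP were used in a radioligand competitive displacement binding assay. Binding was read by filter-based scintillation counting 1 hour after dosing. Primary screening was in duplicate at 25 uM, with concentration series in follow-up.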
human Adrenergic, Beta 3 Receptor (Adrb3), ADRB3 (gene 155), sequence (P13945 whole entry, looked up): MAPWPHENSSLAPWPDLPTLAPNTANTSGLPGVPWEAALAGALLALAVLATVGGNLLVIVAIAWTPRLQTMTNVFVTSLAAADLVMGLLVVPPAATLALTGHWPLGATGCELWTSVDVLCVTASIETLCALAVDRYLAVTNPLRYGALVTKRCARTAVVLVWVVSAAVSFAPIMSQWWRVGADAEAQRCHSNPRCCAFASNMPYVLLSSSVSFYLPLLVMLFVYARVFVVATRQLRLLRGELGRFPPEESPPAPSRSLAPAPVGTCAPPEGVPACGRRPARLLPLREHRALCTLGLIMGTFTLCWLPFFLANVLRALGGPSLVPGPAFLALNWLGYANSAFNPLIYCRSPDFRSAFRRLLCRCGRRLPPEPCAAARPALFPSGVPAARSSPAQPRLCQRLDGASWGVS
Turning to `Oc1ccc(C(c2ccc(O)cc2)(C(F)(F)F)C(F)(F)F)cc1`, the call was inactive.
Take `c1cc2ccc3cccc4ccc(c1)c2c34`: the molecule was called inactive.
Consider `CCCCCCCCCC[N+](C)(C)CCCCCCCCCC`, for which the AC50 was 7.1 µM (active).

In another assay the target is human Dopamine Receptor D4.4 (DRD4.4), DRD4 (gene 1815) (UniProt P21917). The assay can be described thus: NVS_GPCR_hDRD4.4: NovaScreen (NVS) G Protein-Coupled Receptor Assay for human Dopamine Receptor D4.4 (DRD4.4) (AID 2283264). The method in brief: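 Radioligand displacement on human DRD4.4 from CHO-derived membranes, 1 hour incubation, bound counts read by filtration and scintillation. Primary screen in duplicate at 25 uM; actives followed up in concentration series.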
human Dopamine Receptor D4.4 (DRD4.4), DRD4 (gene 1815), sequence (P21917 whole entry, looked up): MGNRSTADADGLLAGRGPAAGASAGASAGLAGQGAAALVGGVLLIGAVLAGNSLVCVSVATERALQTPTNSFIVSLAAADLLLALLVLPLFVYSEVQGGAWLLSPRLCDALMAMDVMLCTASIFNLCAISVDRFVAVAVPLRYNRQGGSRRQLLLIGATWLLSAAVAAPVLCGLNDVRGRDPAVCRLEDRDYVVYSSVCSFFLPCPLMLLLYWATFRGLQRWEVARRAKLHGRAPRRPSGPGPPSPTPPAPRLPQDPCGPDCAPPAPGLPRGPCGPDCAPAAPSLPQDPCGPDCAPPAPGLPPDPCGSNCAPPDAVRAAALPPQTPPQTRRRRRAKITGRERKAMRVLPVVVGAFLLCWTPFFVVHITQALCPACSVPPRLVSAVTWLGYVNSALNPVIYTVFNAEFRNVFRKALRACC
`O=C(O)C(F)(F)C(F)(F)C(F)(F)C(F)(F)C(F)(F)C(F)(F)C(F)(F)C(F)(F)C(F)(F)F`: the AC50 is 25 µM (active).
In the case of `Oc1ccc(C(c2ccc(O)cc2)(C(F)(F)F)C(F)(F)F)cc1`, the AC50 is 14.1 µM (active).
Turning to `COc1ccc(O)c(C(C)(C)C)c1`, the call was inactive.
For `CCCCCCCCCC[N+](C)(C)CCCCCCCCCC`, the AC50 was 25 µM (active).
